Compound activity deposited in PubChem by several laboratories.
NPR1 activator: GC-A (human) enzyme activation. HEK293 GC-A cells, cGMP TR-FRET, EC30 ANP; 0% at EC30 ANP, 100% saturating ANP. activation, % at 10 µM. actives 0.14% (n = 370,000). AID 1671463; in the data active means activation above about 40%
Target sequence (P16066 whole entry, looked up): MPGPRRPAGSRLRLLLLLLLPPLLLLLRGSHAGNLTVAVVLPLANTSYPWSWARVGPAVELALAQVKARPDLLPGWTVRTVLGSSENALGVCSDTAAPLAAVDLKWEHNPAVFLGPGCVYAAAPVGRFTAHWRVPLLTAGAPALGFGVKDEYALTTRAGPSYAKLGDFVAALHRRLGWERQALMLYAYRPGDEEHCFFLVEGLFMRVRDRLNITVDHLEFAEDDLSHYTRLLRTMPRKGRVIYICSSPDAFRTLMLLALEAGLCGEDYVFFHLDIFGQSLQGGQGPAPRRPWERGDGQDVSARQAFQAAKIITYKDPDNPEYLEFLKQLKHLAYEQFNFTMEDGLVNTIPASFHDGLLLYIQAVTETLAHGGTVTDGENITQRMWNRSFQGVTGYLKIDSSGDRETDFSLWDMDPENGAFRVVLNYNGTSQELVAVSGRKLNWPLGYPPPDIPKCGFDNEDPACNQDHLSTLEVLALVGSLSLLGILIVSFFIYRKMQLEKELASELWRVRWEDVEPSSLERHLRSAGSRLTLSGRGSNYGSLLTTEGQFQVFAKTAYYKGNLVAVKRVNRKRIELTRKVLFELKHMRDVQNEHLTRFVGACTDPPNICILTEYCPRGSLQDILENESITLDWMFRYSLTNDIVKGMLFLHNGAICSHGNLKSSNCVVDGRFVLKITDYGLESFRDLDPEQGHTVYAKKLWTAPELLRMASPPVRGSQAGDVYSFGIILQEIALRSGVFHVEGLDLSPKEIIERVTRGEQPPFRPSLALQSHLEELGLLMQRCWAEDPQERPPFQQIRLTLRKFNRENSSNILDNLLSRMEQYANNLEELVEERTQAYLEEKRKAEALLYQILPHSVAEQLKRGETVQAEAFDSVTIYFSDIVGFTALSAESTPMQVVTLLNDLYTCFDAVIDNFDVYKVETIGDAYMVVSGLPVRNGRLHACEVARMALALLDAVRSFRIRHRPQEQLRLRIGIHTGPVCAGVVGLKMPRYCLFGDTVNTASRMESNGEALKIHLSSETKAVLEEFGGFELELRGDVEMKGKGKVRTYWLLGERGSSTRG
GC-B act: GC-B (human) receptor activation; P20594; HEK293-GC-B cells, CNP EC30, cGMP TR-FRET; 0% at EC30 CNP, 100% saturating CNP; activation, % at 10 µM; actives 0.11% (n = 370,000); AID 1920062;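 active means activation at 10 µM reaching about 35% in either raw or pattern-adjusted values, limit read from the data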
Myeloid diff MLP: promotes myeloid progenitor differentiation; ER-HoxA9 myeloid progenitors, lysozyme-GFP differentiation, flow cytometry; calls only at 10 µM; actives 1% (n = 360,000);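 active means normalized GFP-positive differentiation at or above the plate's own cutoff, the solvent-only control mean plus 3 SD; inconclusive means no clear call, values can overlap the other calls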;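 further: cells exposed to compound for four days before flow analysis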
Exocytosis inh: lytic granule exocytosis inhibition; TALL-104 LAMP-1 surface exposure, flow cytometry; cells stimulated with thapsigargin and PMA; inhibition, % at 10 µM; actives 0.66% (n = 360,000); AID 651702;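 active means inhibition above about 55%, limit read from the data; inconclusive means no clear call, values can overlap the other calls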
A number is an active result; 0 = inactive; ? = inconclusive; - = no result shown; + = active, no number; ! = repeats disagree. In the library only some 1.8% were active in any assay of this set; here they are far more common.

SMILES	NPR1 activator	GC-B act	Myeloid diff MLP	Exocytosis inh
O=C(N[C@H]1C/C=C\C[C@@H](CC(=O)N(CCO)Cc2ccccc2)C(=O)NC[C@H](c2ccccc2)OC1=O)OCC1c2ccccc2-c2ccccc21	0	0	+	0
O=C(c1ccc2ncsc2c1)N1CCN(c2cccc(C(F)(F)F)c2)CC1	0	0	+	0
CCCOc1ccc(C(=O)N2CCCC2C(=O)O)cc1 (centres undefined)	0	0	0	0
CC(=O)c1cc(-c2ccc(Cl)c(Cl)c2)c(=O)n2c1CCC2	0	0	-	-
COc1cc(OC)nc(C(NC(=O)C2CCN(Cc3c[nH]c4ccccc34)CC2)c2ccc(Cl)cc2)n1 (centres undefined)	0	0	0	0
O=c1[nH]c2cnn(-c3ccccc3)c2c(=O)n1O	0	0	0	0
CN(C)c1ccccc1-c1cc(NC=O)c2ncc(-c3cccc(C(F)(F)F)c3)n2c1	0	0	+	0
CSCCC(NC(=O)c1ccccc1Br)C(=O)NCC1CCCCC1 (centres undefined)	0	0	+	0
COc1cccc(Cn2c(NCc3cccnc3)nc3c2c(=O)n(C)c(=O)n3C)c1	0	0	+	0
CC(C1CC2CCC1C2)N1CC(O)=C(c2nc3ccccc3[nH]2)C1=N (centres undefined)	0	0	+	0
O=C1C=C(c2ccc3[nH]ccc3c2)C[C@@H](c2ccc(F)cc2)C1	0	36	0	0
Cc1ccc(CSc2nnc(-c3cc(-c4ccc(C)cc4)n[nH]3)n2N)cc1	0	0	-	-
CC(=O)Nc1cccc(N/C=C(\C=O)c2nc3ccccc3o2)c1	0	0	+	56
O=C(NCc1ccccc1)C1(C(=O)C2CC2)CC(c2ccccn2)=NO1 (centres undefined)	0	0	-	-
COc1ccc(C(=O)CC2SC(N)=NC2=O)cc1 (centres undefined)	0	0	0	0
Cc1c(=O)n(OCc2ccccn2)c2ccccc2[n+]1[O-]	0	0	0	0
Cc1ccc(N=C(N)N=C(N)N)cc1	0	0	+	0
Cc1ccc(Nc2nnc(SC(C)C(=O)NCC3CCCO3)s2)cc1 (centres undefined)	0	0	0	0
CC(C)(C)n1ncc2c(=O)n(Cc3c(F)cccc3Cl)cnc21	0	40.5	0	0
CC1CCCCN1c1nc(-c2ccncc2)nc2ccccc12 (centres undefined)	0	0	+	0
O=C(Oc1cccc2cccnc12)c1cccs1	0	0	+	0
CN(CC(=O)NCCc1ccc(S(N)(=O)=O)cc1)S(=O)(=O)c1cccc2nsnc12	0	0	+	0
COc1ccc(NC(=O)CN(C)C(=O)c2ccc3c(c2)S(=O)(=O)N=C2CCCCCN23)cc1	0	0	0	0
Cc1cc[n+](CC(=O)c2cccs2)cc1	0	0	0	0
Cc1ccc(S(=O)(=O)CCC(=O)Nc2ccc3c(c2)OCO3)cc1	0	0	0	0
SMILES	NPR1 activator	GC-B act	Myeloid diff MLP	Exocytosis inh
Cc1ccc(Cn2cc(COC(=O)N3CCCC3)nn2)cc1	0	0	-	-
O=C(N[C@H](C(=O)N1CCC[C@H]1C(=O)NCCc1ccccc1Cl)C1CCCCC1)c1ccccc1	0	0	-	-
Cc1cccc(CN2CCN(C3CN(Cc4cn(Cc5cccc(Cl)c5)nn4)S(=O)(=O)C3)CC2)c1 (centres undefined)	0	0	0	0
N=C1C(c2ccccc2)=C(O)CN1NC(=O)c1ccccc1	0	0	+	0
Cc1cccc2cc(C#N)c(NCCNS(=O)(=O)c3ccc4c(c3)OCCO4)nc12	0	0	+	0
O=[N+]([O-])c1cccc(OC[C@@H](O)CN2CCC(C(O)(c3ccccc3)c3ccccc3)CC2)c1	0	0	-	-
O=c1[nH]c2cc(Br)c(Br)nc2[nH]1	0	0	-	-
c1cnc2c(SCc3ccc(-c4nnco4)cc3)cccc2c1	0	0	0	69
COC(=O)C1CN(C2CCCC2)CCS(=O)(=O)N1Cc1cn(Cc2ccc(C)cc2)nn1 (centres undefined)	0	0	-	-
COc1ccc(S(=O)(=O)N2CCN(C(=O)CSc3nc4ccccc4nc3N3CCCCC3)CC2)cc1	0	0	-	-
CCC(=O)NC(c1cccs1)c1cc(Cl)c2ccccc2c1O (centres undefined)	0	0	0	0
COc1ccc([C@H]2CN(c3ccc(OC)cc3)C(=O)[C@@H]2CC(=O)Nc2ccc(Br)cc2)cc1	0	0	+	0
CCN1CCc2c(sc(NC(=S)NC(=O)c3ccc(Cl)cc3)c2C(N)=O)C1	0	0	+	0
Oc1ccc(-c2nc3ncccn3c2Nc2ccc3c(c2)OCCO3)cc1	0	0	0	0
Cc1cc(C)cc(C(=O)OCCN(C)C2CN(Cc3cn(Cc4ccccc4C(F)(F)F)nn3)S(=O)(=O)C2)c1 (centres undefined)	0	0	-	-
COC(=O)C1(C(=O)OC)c2ccccc2N(S(=O)(=O)c2ccc(C)cc2)C1CC(=O)c1ccccc1 (centres undefined)	0	0	0	0
CCOC(CCn1c(SCc2cccc([N+](=O)[O-])c2)nc2ccccc2c1=O)OCC	0	0	+	0
CN(C)c1cccc(-c2cnc(N3CCC(C(N)=O)CC3)nc2)c1	0	0	-	-
Cc1ccc(-c2nc3ncccn3c2Nc2ccc3c(c2)OCCO3)cc1	41	44	0	0
COc1cc(Nc2ccn3nccc3n2)cc(OC)c1OC	0	0	0	0
CCOc1ccccc1N(C(=O)c1snc(C(N)=O)c1N)C(C(=O)NC1CCCC1)c1cccs1 (centres undefined)	0	0	0	74
O=C(N/N=C/c1ccc([N+](=O)[O-])o1)C(O)c1ccccc1 (centres undefined)	0	0	0	0
Cc1cccc(C)c1N1C(=O)c2cccc([N+](=O)[O-])c2C1=O	0	0	0	0
COc1cc2c(cc1OC)CN(c1nc(CN3CCOCC3)nc3sc4c(c13)CCCC4)CC2	0	0	+	0
COC(=O)/C=C/c1c(C)nc(NCc2ccccc2)nc1Cl	0	0	+	0
SMILES	NPR1 activator	GC-B act	Myeloid diff MLP	Exocytosis inh
CCOc1ccc2cc(/C=C/C(=O)c3ccco3)c(Cl)nc2c1	0	0	+	0
CCN(CC)CCN(C(=O)C1=COCCO1)c1nc2ccc(C)cc2s1	0	0	+	0
CC[C@H]1c2[nH]c3ccccc3c2C[C@@H]2C(=O)N(c3ccc(F)cc3)C(=O)N21	0	0	+	0
CC1CN(C(=O)CN2C(=O)NC3(CCCCCC3)C2=O)CC(C)O1 (centres undefined)	0	0	0	0
N#Cc1ccc2c(=O)n(-c3ccccc3)sc2c1	0	0	0	0
CCOn1c(=O)c[n+]([O-])c2ccccc21	0	0	+	0
COCc1ccc(-c2c(-c3ccsc3)sc3ccccc23)cc1	0	0	0	0
O=C(N/N=C/c1ccc2c(c1)OCO2)c1ccc(COc2cccc3cccnc23)cc1	0	0	+	0
Cc1[nH]c2ccccc2c1C(=O)C(C)OC(=O)c1ccc(NC(=O)CC#N)cc1 (centres undefined)	0	0	+	0
CCN1CCN(S(=O)(=O)c2ccc(Cl)c(C(=O)N(CCc3ccccc3)Cc3ccccc3)c2)CC1	0	0	+	0
COc1ccc(NC(=O)c2cc(-c3cc(F)ccc3OC)n[nH]2)c(C)c1	55	71	0	0
CCCCCCC12Cc3cc(OC)c(OC)cc3C(O1)C1=C(O2)C(C)(C)CCC1=O (centres undefined)	0	0	-	-
